Laboratory results reported in PubChem BioAssay (NCI).
About 83,000 compounds went through this panel and 20% of them were active in at least one assay; those are over-represented in the sample as a whole.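 A percent growth of 40 corresponds to 60% growth inhibition; 0 means no net growth; -100 means all cells died. Active threshold: below 10.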 A number with no mark means an inactive call. Active and inactive are the calls of the source.

What was measured:
Test in all cases: NCI-60 one-dose screen, 48 h (100 = growth as untreated, 0 = no growth, -100 = all killed)
Details in all cases: 10 µM
RPMI-8226 leukemia = test system: RPMI-8226 leukemia
OVCAR-8 ovarian = test system: OVCAR-8 ovarian
OVCAR-5 ovarian = test system: OVCAR-5 ovarian
OVCAR-4 ovarian = test system: OVCAR-4 ovarian
SK-OV-3 ovarian = test system: SK-OV-3 ovarian
IGROV1 ovarian = test system: IGROV1 ovarian
OVCAR-3 ovarian = test system: OVCAR-3 ovarian
HS 578T breast = test system: HS 578T breast
NCI/ADR-RES ovarian = test system: NCI/ADR-RES ovarian
BT-549 breast = test system: BT-549 breast
MDA-MB-435 melanoma = test system: MDA-MB-435 melanoma
SW-620 colon = test system: SW-620 colon
MCF7 breast = test system: MCF7 breast
HCT-116 colon = test system: HCT-116 colon
HCC-2998 colon = test system: HCC-2998 colon
KM12 colon = test system: KM12 colon
T-47D breast = test system: T-47D breast

| Compound | growth (RPMI-8226 leukemia) | growth (OVCAR-8 ovarian) | growth (OVCAR-5 ovarian) | growth (OVCAR-4 ovarian) [%] | growth (SK-OV-3 ovarian) | growth (IGROV1 ovarian) | growth (OVCAR-3 ovarian) | growth (HS 578T breast) | growth (NCI/ADR-RES ovarian) | growth (BT-549 breast) [%] | growth (MDA-MB-435 melanoma) | growth (SW-620 colon) | growth (MCF7 breast) | growth (HCT-116 colon) | growth (HCC-2998 colon) | growth (KM12 colon) | growth (T-47D breast) |
| --- | --- | --- | --- | --- | --- | --- | --- | --- | --- | --- | --- | --- | --- | --- | --- | --- | --- |
| CCOC(=O)c1ccoc1 | 102% | 101% | 90.7% | 104 | 93.3% | 101% | 101% | 100% | 108% | 98.4 | 107% | 100% | 95.1% | 97.1% | 113% | 104% | – |
| O=C(CC(c1ccccc1)N1CCOCC1)c1ccccc1 (stereo not drawn) | 5.15% (active) | 96.6% | 79.3% | 98.3 | 104% | 97.4% | 94.7% | – | 91.2% | 89.8 | 89.7% | – | 32.2% | 34.5% | – | 23% | 72% |
| CCc1ccc2c(c1)N(CCO)C1=C(C(=O)OC1)C2c1cc(OC)c(OC)c(OC)c1 (stereo not drawn) | 18.3% | 8.75% (active) | 36.6% | 48.6 | 23.4% | 10.1% | -57.6% (active) | 1.11% (active) | -3.11% (active) | 19.8 | -69.9% (active) | 23% | 19.4% | 7.59% (active) | – | -29.6% (active) | – |
| O=C(CSSCC(=O)c1ccc(Cl)cc1)c1ccc(Cl)cc1 | 24.9% | 47.8% | 60.1% | 85.8 | 60% | 78.9% | 78.4% | – | -13% (active) | 84.9 | 47.9% | 51.1% | 86.7% | 35.4% | 63.1% | 44.8% | 74.8% |
| O=C(C[n+]1ccccc1)c1ccc2ccccc2c1 | 93.4% | 89% | 75.9% | 86.3 | 101% | 105% | 95% | – | 92% | – | 102% | – | 98.1% | 91.2% | – | 93.1% | 87.2% |
| CCCCCCNC(=O)Oc1ccc(/C(=C(/CC)Cc2ccccc2)c2ccc(OCCN3CCCCC3)cc2)cc1 | 68.2% | 81.6% | 94% | 69.9 | 86.3% | 91.1% | 87.8% | 83.5% | 81.8% | 97.4 | – | 79.1% | 28.8% | 62.8% | 87.3% | 84% | – |
| Nc1c(C(=O)Nc2ccccc2)sc2nc3c(cc12)CCCC3 | 15.4% | 33.6% | 62% | 49.9 | 24.7% | 30.5% | -13.7% (active) | 36.8% | 20.4% | 66.6 | -30.6% (active) | 34.4% | 15.6% | 25.5% | 24.5% | 31.1% | – |
| COc1ccc2nc3ccccc3c(NCCNCC(C)O)c2c1 (stereo not drawn) | -1.19% (active) | -2.99% (active) | 1.61% (active) | 11.8 | -3.44% (active) | 4.2% (active) | – | 28.4% | 73.6% | 30.9 | 1.44% (active) | 0.102% (active) | 4.08% (active) | 0.194% (active) | -11.8% (active) | 9.48% (active) | -3.73% (active) |
| O=C(CCCCC[P+](c1ccccc1)(c1ccccc1)c1ccccc1)NC(COC(=O)C(Cl)Cl)(COC(=O)C(Cl)Cl)COC(=O)C(Cl)Cl | 83.3% | 95% | 98.6% | 100 | 94.3% | 100% | 103% | 110% | 114% | 94.9 | 102% | 107% | 95.2% | 100% | 109% | 107% | – |
| CCC1(C(C)C)NC(=O)NC1=O (stereo not drawn) | 91.8% | 104% | 89.3% | 103 | 107% | 112% | 115% | – | 99.5% | 104 | 106% | – | 103% | – | – | 104% | 97% |
| O=C(Cc1csc2nc(-c3ccc(Cl)cc3)cn12)N/N=C/c1ccccc1O | 23.6% | 41.6% | 58.2% | 43.2 | 52.7% | 11.7% | 13.9% | – | 41.3% | 62.6 | 67.4% | – | 42.5% | 36.6% | – | 36.5% | 57.7% |
| CCCCCCCCN(CCCCCCCC)CCCCCCCCCN1CCCc2cc(OC)ccc21 | 65.9% | 101% | 90.9% | 78.2 | 93.6% | 101% | – | 91.3% | 88.5% | 94.9 | 104% | 99% | 96% | 75.7% | 93.2% | 104% | 74.3% |
| COc1ccc2nc3cc(Cl)ccc3c(NCCNCC(C)O)c2c1 (stereo not drawn) | 19.8% | 17.1% | 24.6% | 37 | 37.5% | 26.2% | – | 67.2% | 51.9% | 88 | 37.9% | 19.9% | 10.5% | 13.1% | 40.8% | 25.5% | 25.9% |
| CC/C(=N\N=C(/CC)c1ccc(Br)cc1)c1ccc(Br)cc1 | 93.9% | 116% | 92.4% | 93.7 | 100% | 79.5% | – | 110% | 105% | – | 106% | 102% | 90.9% | 78.1% | 99.4% | 99.5% | 83% |
| COc1ccc(/C(=C2/O[C@@H]([C@H]3COC(C)(C)O3)[C@H]3OC(C)(C)O[C@@H]23)c2cc(OC)c(OC)c(OC)c2)cc1O | 36.4% | 96.1% | 92.9% | 106 | 90.1% | 92.6% | 58.3% | – | -10.5% (active) | 67.5 | -10.2% (active) | – | 60.9% | 78.1% | – | 5.71% (active) | 115% |
| COc1cc(/C(=C2/O[C@@H]([C@H]3COC(C)(C)O3)[C@H]3OC(C)(C)O[C@@H]23)c2ccc3ccccc3c2)cc(OC)c1OC | 36.8% | 18.9% | 38.2% | 25.7 | 51.4% | 21.4% | -6.76% (active) | – | 25.9% | 22.2 | 26.2% | – | 22.8% | -56.4% (active) | – | 33.4% | – |
| COc1cc(C(=C2O[C@@H]([C@H]3COC(C)(C)O3)[C@H]3OC(C)(C)O[C@@H]23)c2cc(OC)c(OC)c(OC)c2)cc(OC)c1OC | 88.1% | 108% | 90.8% | 108 | 116% | 137% | 112% | – | 91.7% | 111 | 113% | – | 103% | 96.4% | – | 107% | 95.7% |
| O=[N+]([O-])c1cccc(-c2ncc(-c3ccc(Cl)cc3Cl)[nH]2)c1 | -8.35% (active) | 83.5% | 117% | 70 | 115% | 26.6% | 59.8% | 44.9% | 97.2% | – | 76.5% | -88% (active) | -8.38% (active) | 13.5% | 58.1% | 15.7% | – |
| COc1ccc(C(=O)/C=C/c2cc(-c3cc(OC)c(OC)c(OC)c3)n[nH]2)cc1 | -38.8% (active) | 16.1% | 47.8% | 45.6 | 25.7% | – | 11.1% | 71.3% | 25.9% | – | 15.6% | -37.6% (active) | 16.5% | -76.3% (active) | 91.3% | -60.1% (active) | 13.6% |
| Nc1ccc2c(c1)C1(CCC2)NC(=O)NC1=O (stereo not drawn) | 98.4% | 100% | 92.8% | 106 | 109% | – | 110% | 103% | 108% | 102 | 102% | 104% | 97.2% | 101% | 115% | 102% | 96.3% |
